The panel holds about 83,000 compounds, 20% with a hit somewhere; the sample as a whole holds those more often.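 Method: cells in 96-well plates; compound added at one concentration; 48 h incubation; percent growth measured; values under 10 scored active.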 Activity calls are given as the source filed them.
Assays:
Experiment in all cases: NCI-60 one-dose screen, 48 h (100 = growth as untreated, 0 = no growth, -100 = all killed)
Settings in all cases: 10 µM
HCT-15 colon = tested on: HCT-15 colon
HT29 colon = tested on: HT29 colon
SNB-75 CNS = tested on: SNB-75 CNS
SNB-19 CNS = tested on: SNB-19 CNS
U251 CNS = tested on: U251 CNS
PC-3 prostate = tested on: PC-3 prostate
SK-MEL-5 melanoma = tested on: SK-MEL-5 melanoma
UACC-62 melanoma = tested on: UACC-62 melanoma
LOX IMVI melanoma = tested on: LOX IMVI melanoma
SK-MEL-28 melanoma = tested on: SK-MEL-28 melanoma
SK-MEL-2 melanoma = tested on: SK-MEL-2 melanoma
SN12C renal = tested on: SN12C renal
UO-31 renal = tested on: UO-31 renal
TK-10 renal = tested on: TK-10 renal
ACHN renal = tested on: ACHN renal
CAKI-1 renal = tested on: CAKI-1 renal
A498 renal = tested on: A498 renal
CCRF-CEM leukemia = tested on: CCRF-CEM leukemia
MOLT-4 leukemia = tested on: MOLT-4 leukemia

Measured: growth

O=C(Cn1ccc(=O)[nH]c1=O)c1ccc([N+](=O)[O-])o1
inactive: HCT-15 colon 94.7% | HT29 colon 101% | SNB-75 CNS 103% | SNB-19 CNS 120% | U251 CNS 95.2% | PC-3 prostate 85.8% | SK-MEL-5 melanoma 90.7% | UACC-62 melanoma 87% | LOX IMVI melanoma 80% | SK-MEL-28 melanoma 95.3% | SK-MEL-2 melanoma 101% | SN12C renal 108% | UO-31 renal 109% | TK-10 renal 63.3% | ACHN renal 110% | CAKI-1 renal 105% | A498 renal 115% | CCRF-CEM leukemia 83% | MOLT-4 leukemia 106%

CCOC(=O)c1ccc(NC(=O)Nc2nncs2)cc1
active: HT29 colon 1.75% | SK-MEL-5 melanoma -21.2% | A498 renal -13.3% | CCRF-CEM leukemia 7.54%
inactive: HCT-15 colon 17.5% | SNB-75 CNS 19.6% | SNB-19 CNS 58.3% | U251 CNS 17.3% | PC-3 prostate 20.7% | UACC-62 melanoma 31.2% | LOX IMVI melanoma 13% | SK-MEL-28 melanoma 42.2% | SK-MEL-2 melanoma 37.4% | SN12C renal 31.2% | UO-31 renal 34.1% | TK-10 renal 45.1% | ACHN renal 36.1% | CAKI-1 renal 24.9% | MOLT-4 leukemia 11.7%

CC(C)/C=N/NC(N)=S
inactive: HCT-15 colon 90.6% | HT29 colon 62.2% | SNB-75 CNS 81.3% | SNB-19 CNS 98.3% | U251 CNS 80.8% | PC-3 prostate 55.1% | SK-MEL-5 melanoma 97.2% | UACC-62 melanoma 97.3% | LOX IMVI melanoma 96% | SK-MEL-28 melanoma 99.2% | SK-MEL-2 melanoma 103% | SN12C renal 85.5% | UO-31 renal 72.4% | TK-10 renal 109% | ACHN renal 90.6% | CAKI-1 renal 89% | A498 renal 82.7% | CCRF-CEM leukemia 28.9% | MOLT-4 leukemia 64.9%

Cn1cnc([N+](=O)[O-])c1/C=C1\Oc2ccc(Cl)cc2C1=O
inactive: HCT-15 colon 78.4% | HT29 colon 78.4% | SNB-75 CNS 83.6% | SNB-19 CNS 107% | U251 CNS 97.2% | PC-3 prostate 79.3% | SK-MEL-5 melanoma 91.8% | UACC-62 melanoma 91.1% | LOX IMVI melanoma 73% | SK-MEL-28 melanoma 105% | SK-MEL-2 melanoma 82.2% | SN12C renal 98.9% | UO-31 renal 48.3% | TK-10 renal 98.2% | ACHN renal 79.4% | CAKI-1 renal 78.1% | A498 renal 98.4% | CCRF-CEM leukemia 33.7% | MOLT-4 leukemia 49.3%

COc1ccc(-c2nc(-c3nc4ccc(C)cc4[nH]3)c3ccccn23)cc1
inactive: HCT-15 colon 33.7% | HT29 colon 21.9% | SNB-75 CNS 66.6% | SNB-19 CNS 55.3% | U251 CNS 42.6% | PC-3 prostate 25.3% | SK-MEL-5 melanoma 39.9% | UACC-62 melanoma 47% | LOX IMVI melanoma 46% | SK-MEL-28 melanoma 84.6% | SK-MEL-2 melanoma 47% | SN12C renal 44.9% | UO-31 renal 14.4% | TK-10 renal 69.4% | ACHN renal 55.6% | CAKI-1 renal 46.9% | A498 renal 19.6% | CCRF-CEM leukemia 18.7% | MOLT-4 leukemia 40.4%
